# Screens from PubChem BioAssay.
# Hits are enriched below; roughly 12% of the tested compounds scored in any of these assays.
# Pf growth 48h: inhibits P. falciparum growth in the first generation, 48 h; P. falciparum luciferase growth in erythrocytes, 48 h; Potency, µM (titrated, usually from 28.7 µM), inactives show at the highest dose activity change, negative = inhibition, hits mostly inhibitors; hit rate 5.9% among 310,000; AID 504832; also: % is scaled to controls: 0 for no effect and ±100 for the full control effect
#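 Luminescence readout; reporter = integrated firefly luciferase in P. falciparum. RBC culture at 2% hematocrit, 0.1% parasitemia final, 37 C/5% CO2; decreased signal taken as growth inhibition.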
# AmpC inh no detg: blocks E. coli AmpC beta-lactamase in detergent-free assay; hit rate 0.52% among 330,000; P00811; Potency, µM (doses to about 57.1 µM), inactives show at the highest dose activity change, negative = inhibition, actives largely listed as inhibitors; AmpC nitrocefin hydrolysis, absorbance 480 nm, 0.0001% Triton;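 also: plate controls were no compound for no effect and no enzyme for full effect; nearly all actives have a fitted effect of over 20% in size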
# Target sequence (P00811 whole entry, looked up): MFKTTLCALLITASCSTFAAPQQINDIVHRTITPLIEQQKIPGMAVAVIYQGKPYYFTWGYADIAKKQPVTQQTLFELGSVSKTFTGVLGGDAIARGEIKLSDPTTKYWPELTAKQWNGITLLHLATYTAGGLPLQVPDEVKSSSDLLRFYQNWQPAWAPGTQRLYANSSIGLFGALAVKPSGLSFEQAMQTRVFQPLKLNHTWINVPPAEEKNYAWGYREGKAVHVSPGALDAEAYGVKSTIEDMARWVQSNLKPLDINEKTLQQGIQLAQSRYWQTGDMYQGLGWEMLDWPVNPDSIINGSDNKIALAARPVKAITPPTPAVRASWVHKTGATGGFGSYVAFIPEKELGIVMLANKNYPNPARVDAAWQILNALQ
#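 20 mM phosphate pH 7.0 + 0.01% (detergent screen) or 0.0001% Triton X-100; 5.3 nM AmpC reagent; cpd preinc 15 min RT; nitrocefin (800 uM stock) to start; A480 q20 s × 4 min; Activity was normalised to no-enzyme and no-compound control wells.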
# Sm TGR block: S. mansoni TGR enzyme inhibition. Q962Y6. purified TGR, DTNB reduction, TNB absorbance 405 nm. Potency, µM (titrated, usually from 114 µM), for the others: at the top dose activity change, negative = inhibition, most hits filed as inhibitors. hit rate 3% among 360,000. AID 485364; also: % is scaled to controls: 0 for no effect and ±100 for the full control effect; nearly all actives have a fitted effect of over 60% in size
#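 TGR 20 nM + NADPH 100 uM (dispensed conc.), cpd preinc 15 min RT; start with NADPH (500 uM addition) then DTNB (15 mM addition). Kinetic TNB absorbance, 405 nm filter. Four-parameter Hill fit across titration.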
# SARS PLP yeast: SARS-CoV PLP inhibition in yeast | S. cerevisiae expressing SARS-CoV PLpro, growth rescue | Potency, µM (doses to about 32.9 µM), without a hit: top-dose activity, positive = growth rescue, actives largely listed as activators | hit rate 0.19% among 330,000 | AID 485353; calls by dose curve; also: 0% is about no effect; nearly all actives have a fitted effect of over 55% in size
# Pf growth 96h: inhibits malaria parasite growth, 96 h | P. falciparum luciferase reporter growth, 96 h | Potency, µM (titrated, usually from 28.7 µM), for the others: at the top dose activity change, negative = inhibition, hits mostly inhibitors | hit rate 6.9% among 320,000; also: % is scaled to controls: 0 for no effect and ±100 for the full control effect
#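 Erythrocytes infected with luciferase-expressing P. falciparum were dispensed at 2% hematocrit and 0.05% parasitemia (final), then incubated with compounds 96 hours at 37 C in 5% CO2. Luminescence after detection reagent addition reported growth.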
# AmpC detergent: blocks E. coli AmpC beta-lactamase in detergent assay | Potency, µM (doses to about 114 µM), for inactives: at the top dose activity change, negative = inhibition, actives largely listed as inhibitors | AmpC hydrolysis of nitrocefin, absorbance 480 nm, 0.01% Triton | hit rate 0.041% among 370,000;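 also: 0% = no-compound wells and -100% = no-enzyme wells; nearly all actives have a fitted effect of over 25% in size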
#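 AmpC (5.3 nM in the dispensed reagent) in 20 mM phosphate pH 7.0 with 0.01% (detergent screen) or 0.0001% Triton X-100 was preincubated with compounds for 15 min at room temperature. Nitrocefin was then added from an 800 uM solution, and hydrolysis was followed at 480 nm.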
# Active calls of the source: *; ? = inconclusive; nt = not tested or not shown; [ ] = dose if it differs, or a comment. Unless noted, calls follow the shape of the dose curve; as a rule, active = well fitted curve in the direction sought with a large enough effect; inconclusive = small, poorly fitted or top-dose-only effect, or another doubt; inactive = no such curve, though single readings can be large; an effect the other way counts as inactive or inconclusive. Potency is read from the fitted curve at half-maximal effect.
SMILES,Pf growth 48h,AmpC inh no detg,Sm TGR block,SARS PLP yeast,Pf growth 96h,AmpC detergent
Cc1cccc(NC(=O)c2ccccc2NC(=O)C2CCCCC2)c1C,5.3%,-32.0%,12.6µM*,?,88.1%,-6.8%
Cc1cc(-c2ccccc2)cc(-c2ccccc2)[n+]1CCc1ccccc1,0.465µM*,18.3%,-4.7%,2.0%,0.522µM*,-7.0%
CN(C)c1cccc(C(=O)Nc2nnc(Cc3ccccc3)s2)c1,-11.2%,-9.8%,-0.5%,-2.1%,-18.1%,-0.7%
COc1ccc(C2=Nc3cccc4cccc(c34)N2)cc1,0.1%,-36.3%,50.1µM*,2.5%,?,2.5%
Fc1ccc(C2c3cccn3CCN2C(=S)Nc2cccc(F)c2)cc1 (centres undefined),?,32.3%,-34.1%,-9.6%,?,-3.0%
CCOc1ccc2[nH]c3c(N4CCC5(CC4)OCCO5)ncnc3c2c1,?,-3.3%,5.6%,-0.5%,11.7µM*,9.1%
CSc1ccccc1NC(=O)CSc1nncs1,14.5%,-9.0%,1.4%,1.3%,4.2%,-6.6%
COC(=O)C1=C(c2ccc(C(C)=O)cc2)C[C@@H]2CC[C@H]1N2C(=O)N1CCC(O)(c2ccc(Cl)cc2)CC1,10.4µM*,173.5%,-4.1%,-10.5%,?,-4.8%
CCCCc1nc2cc(C(=O)NCc3ccccn3)ccc2o1,-9.6%,-12.8%,-0.5%,-8.1%,11.7µM*,0.7%
COc1ccc(N=C2S/C(=C\c3ccco3)C(=O)N2CC(C)C)cc1,?,-41.2%,44.7µM*,-2.8%,?,2.8%
O=c1c2cn[nH]c2[nH]c(=S)n1-c1cccc(Cl)c1,0.0%,-12.1%,-8.8%,-20.7%,8.9%,-8.2%
CCCCCSc1nc2sc3c(c2c(=O)n1-c1ccccc1)CCN(C(C)=O)C3,nt,nt,-2.2%,nt,nt,-3.7%
COc1cc(OC)c(OC)cc1/C=C1\CC(C)C/C(=C\c2cc(OC)c(OC)cc2OC)C1=O (centres undefined),4.65µM*,113.6%,-29.9%,-2.0%,?,-0.9%
COc1ccc(C2=NN(C(=O)CSc3ncccn3)C(c3ccc(C)cc3)C2)cc1 (centres undefined),?,13.2%,2.8%,-25.6%,?,2.2%
CCOC(=O)CC1COCCN1Cc1cn[nH]c1-c1cc(OC)c(OC)c(OC)c1 (centres undefined),-3.4%,14.5%,11.6%,1.4%,-21.0%,0.7%
CC1=CC(C)C(CN(CCC[N+](C)(C)C)C(=O)Nc2ccccc2)C(C)C1 (centres undefined),?,58.3%,2.9%,-0.3%,11.7µM*,3.7%
CCSc1nnc(NC(=O)CN2C(=O)N(C)C3(CCCCC3)C2=O)s1,-26.3%,-10.1%,-0.3%,-0.7%,34.3%,0.0%
COc1ccc(C2=NN(C(=O)CSc3nc(=O)n4cccc(C)c4n3)C(c3ccc(C)cc3)C2)cc1 (centres undefined),11.7µM*,-21.4%,-1.2%,nt,?,1.2%
S=c1[nH]nc(-c2cccc(Cl)c2)n1Cc1ccccc1,-16.8%,-19.1%,1.7%,2.6%,67.9%,-6.1%
NC(=O)CSc1oc(-c2ccco2)nc1S(=O)(=O)c1ccc(Br)cc1,-13.2%,-13.3%,17.8µM*,22.7%,-4.1%,3.9%
C=CCN1CC(O)=C(c2ccccc2)C1=N,35.7%,-14.9%,?,-13.1%,2.0%,9.2%
Cc1ccc(Cl)cc1Nc1sc(C(=O)c2ccc(F)cc2)c(N)c1S(C)(=O)=O,nt,nt,-2.1%,nt,nt,18.1%
Cc1ccc(C)c(C(C)NC(=S)NC2CCCCC2)c1 (centres undefined),13.1µM*,-25.0%,-18.3%,-4.1%,36.5%,-0.5%
O=C1c2ccccc2C(=O)C1c1ccc2ccccc2n1,208.0%,-10.2%,-3.6%,-6.6%,?,-3.7%
O=C(CC1C(=O)NCCN1Cc1ccc(F)cc1Cl)NC1CCCCCCC1 (centres undefined),6.6%,117.2%,?,-5.0%,7.9%,-6.6%
SMILES,Pf growth 48h,AmpC inh no detg,Sm TGR block,SARS PLP yeast,Pf growth 96h,AmpC detergent
COc1ccc(N2C(=O)CC(N3CCN(c4ccc(S(C)(=O)=O)cc4)CC3)C2=O)cc1 (centres undefined),nt,-9.0%,17.8µM*,-2.2%,-22.6%,?
O=C(NCc1ccccn1)c1ccccc1OCc1ccc(Cl)cc1Cl,?,0.8%,-1.0%,9.3%,14.7µM*,-19.9%
Cn1c2ccccc2c2cc(C(=O)OCC(=O)N3CC(=O)Nc4ccccc43)sc21,4.15µM*,-6.5%,-0.1%,-3.7%,2.5%,-13.5%
N#Cc1ccc(NC(=O)COCc2cc(-c3ccc(F)cc3)on2)cc1,nt,nt,5.2%,nt,nt,-2.2%
COC(=O)C(Nc1ccccc1Cl)(c1cc(C)c(O)c(C)c1)C(F)(F)F (centres undefined),9.28µM*,-17.8%,-0.1%,-25.9%,nt,?
COc1cc2c(cc1OC)[C@@H]1Cc3ccc(OC)c(OC)c3CN1CC2,?,20.3%,1.6%,6.7%,?,2.7%
CC(C)CC(=O)Nc1ccc2c(c1)nc(CCN1CCCCC1)n2C,?,-15.2%,5.5%,2.3%,13.1µM*,?
COc1cc(-c2noc(CCC(N)=O)n2)cc(OC)c1OC,-5.0%,-13.4%,9.3%,-6.1%,9.28µM*,-10.3%
O=C(/C=C/c1cccs1)Nc1cccnc1,216.5%,-16.7%,3.9%,-10.8%,4.65µM*,0.2%
O=C(NC1CCCCCC1)c1ccc([N+](=O)[O-])s1,?,-25.1%,-4.2%,-3.6%,9.28µM*,0.0%
Cc1ccccc1-c1cc2nccc(-c3cc(Cl)ccc3O)n2n1,nt,nt,6.5%,nt,nt,-2.1%
CCc1ccc(N2C(=O)c3sc4nnc(-c5ccccc5)c(=O)n4c3C2=O)cc1,-8.7%,-48.9%,10µM*,-3.0%,36.3%,-4.4%
CCc1cccc(NC(=O)C(CC(C)C)NS(=O)(=O)c2ccc3c(c2)oc(=O)n3C)c1 (centres undefined),nt,nt,1.1%,nt,nt,-12.2%
COC(=O)c1ccc(C2c3c(oc4cc(C)c(C)cc4c3=O)C(=O)N2CCCN(C)C)cc1 (centres undefined),5.22µM*,109.9%,?,-0.1%,32.1%,7.4%
C=CCOc1ccc(CNc2ccc(NC(=O)CCC)cc2)cc1OCC,14.7µM*,-0.2%,-16.1%,8.5%,11.7µM*,-6.9%
CCCCc1[nH]c(=O)c(C#N)c2c1CSC(C)(C)C2,9.0%,-23.5%,31.6µM*,-1.2%,-6.5%,?
CO/N=C/C(c1ccc(Cl)nc1)S(=O)(=O)c1ccccc1 (centres undefined),-15.5%,0.4%,22.4µM*,1.0%,-2.6%,-4.0%
COc1cc(NC(=O)Cn2nc(Cc3cccnc3)c3ccccc3c2=O)cc(OC)c1OC,nt,-4.2%,0.7%,8.3%,341.1%,7.7%
Fc1ccc(/C=C2\CCCC3=C2NC(=S)NC3c2ccc(F)cc2)cc1 (centres undefined),?,14.1µM*,?,-10.3%,7.5%,-14.5%
